Experiment [1] can be described thus: qHTS RealTime-Glo MT Cell Viability Assay in HEK293 cells - 0 hour (AID 1224880). Further: top concentration of the series differs between compounds; nearly all actives have a fitted effect of over 45% in size. An outline of the steps:
(§1)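 qHTS format; HEK293 cells with NanoLuc/prosubstrate reagent, 37 C/5% CO2 for 5 h pre-dosing; compounds 23 nL in DMSO; luminescence at each time point reflects viable cells.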
A general note: Quantitative high-throughput screening tests each substance at several concentrations.

Experiment [2] is described as follows: A CellTox Green Cytotoxicity Assay to monitor cytotoxicity in HepG2 cells - 0 hour (AID 1224882). Further: nearly all actives have a fitted effect of over 35% in size. Further: potency means the concentration at half of the fitted maximal effect. Summed up: (§2)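 Continuous culture of HepG2 cells with a membrane-impermeant DNA dye; rising fluorescence marks dead cells. Compound exposure lasted up to 40 h at 37 C, with reads every 8 h from 0 h.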
Experiment [3] can be described thus: A CellTox Green Cytotoxicity Assay to monitor cytotoxicity in HepG2 cells - 32 hour (AID 1224883). Further: nearly all actives have a fitted effect of over 50% in size. Further: potency means the concentration at half of the fitted maximal effect. Summed up:
as §2

A short description of experiment [4]: A CellTox Green Cytotoxicity Assay to monitor cytotoxicity in HEK293 cells - 8 hour (AID 1224884). Further: nearly all actives have a fitted effect of over 35% in size. An outline of the steps:
(§3)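 Each value comes from one timepoint of a single continuous run in which HEK293 cells with CellTox Green were exposed to compound for up to 40 h at 37 C, dye fluorescence rising with cell death.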

Experiment [5] can be described thus: A CellTox Green Cytotoxicity Assay to monitor cytotoxicity in HEK293 cells - 16 hour (AID 1224888). Further: nearly all actives have a fitted effect of over 35% in size. Further: potency means the concentration at half of the fitted maximal effect. An outline of the steps: as §3
A short description of experiment [6]: qHTS RealTime-Glo MT Cell Viability Assay in HepG2 cells - 0 hour (AID 1224889). Further: nearly all actives have a fitted effect of over 50% in size. Summed up: (§4)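 Luminescence read-out: viable HepG2 cells reduce a prosubstrate to a NanoLuc substrate, giving a signal proportional to live cell number. Reads taken at 0, 8, 16, 24, 32 and 40 h of compound exposure at 37 C.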
Experiment [7] in a line: A CellTox Green Cytotoxicity Assay to monitor cytotoxicity in HepG2 cells - 8 hour (AID 1224890). Further: nearly all actives have a fitted effect of over 45% in size. Further: potency means the concentration at half of the fitted maximal effect. An outline of the steps: as §2
Experiment [8] can be described thus: qHTS assay to identify small molecule antagonists of the estrogen receptor alpha (ER-alpha) signaling pathway using the BG1 cell line in the presence of 0.1 nM 17-beta-estradiol - cell viability counter screen (AID 1259241). Further: nearly all actives have a fitted effect of over 40% in size. An outline of the steps: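 VM7Luc4E2 cells (endogenous ER-alpha, 4×ERE-luciferase), hormone-starved 5 days in charcoal-stripped FBS, were treated with compounds plus 0.1 nM 17beta-estradiol for 22 hr at 37C; viability read in same wells as CellTiter-Fluor live-cell protease fluorescence.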

Experiment [9] in a line: qHTS assay to identify small molecule antagonists of the androgen receptor (AR) signaling pathway using the MDA cell line in the presence of 0.5 nM R1881 - cell viability counter screen (AID 1259242). Further: nearly all actives have a fitted effect of over 45% in size. An outline of the steps:
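Fluorescence from CellTiter-Fluor, which reports protease activity of live cells, was read 30 min after reagent addition to MDA-kb2 cells that had been incubated 16 hr with compound and 0.5 nM R1881.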

Experiment [10] is described as follows: qHTS assay to identify small molecule phospholipidosis (PLD) inducers (AID 1259344; active means well fitted curve in the direction sought with a large enough effect; an effect the other way counts as inactive or inconclusive). Summed up: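 HepG2 cells grown on collagen I take up LipidTOX Red while exposed to compound for 24 h; after fixation they are imaged at 20x and pit metrics are extracted.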
Experiment [11] can be described thus: qHTS assay to identify small molecule HDAC inhibitors (AID 1259364). Further: nearly all actives have a fitted effect of over 45% in size. Further: potency means the concentration at half of the fitted maximal effect. Summed up: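 Endogenous HDAC class I/II activity was measured in wild-type HCT-116 cells by HDAC-Glo luminescence after 2 h compound treatment.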
Experiment [12] can be described thus: qHTS assay to identify small molecule HDAC inhibitors - cell viability counter screen (AID 1259365). Further: series mostly up to about 92 µM; nearly all actives have a fitted effect of over 50% in size. An outline of the steps: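 Wild-type HCT-116 cells were seeded at 1,500 per well, incubated overnight at 37 C, then exposed to compounds in DMSO for 2hr. Viability was read by CellTiter-Glo luminescence after 30min at room temperature.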
Experiment [13] is described as follows: qHTS assay to identify small molecule agonists of the sonic hedgehog signaling (Shh) pathway - cell viability counter screen (AID 1259366). Further: nearly all actives have a fitted effect of over 50% in size. Further: potency means the concentration at half of the fitted maximal effect. Summed up: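 NIH/3T3-derived 3T3 Gli1-Luc cells (stable Gli1-responsive firefly luciferase reporter) were seeded, rested 4 hr at 37 C/5% CO2, then exposed to compounds in DMSO for 24 hr; viability was read by CellTiter-Fluor fluorescence in the same wells.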

A short description of experiment [14]: qHTS assay to identify small molecule antagonists of the sonic hedgehog signaling (Shh) pathway - cell viability counter screen (AID 1259367). Further: nearly all actives have a fitted effect of over 55% in size. Summed up: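 After a 4 hr settling period, 3T3 Gli1-Luc cells were treated with DMSO-dissolved chemicals and conditioned medium, kept 24 hr at 37C in 5% CO2, and assayed for viability by CellTiter-Fluor fluorescence following 1 hr reagent incubation.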

Experiment [15] is described as follows: A CellTox Green Cytotoxicity Assay to monitor cytotoxicity in HEK293 cells - 32 hour (AID 1224881). Further: nearly all actives have a fitted effect of over 40% in size. Further: potency means the concentration at half of the fitted maximal effect. Summed up:
as §3

A short description of experiment [16]: qHTS RealTime-Glo MT Cell Viability Assay in HepG2 cells - 16 hour (AID 1224885). Further: nearly all actives have a fitted effect of over 50% in size. An outline of the steps: as §4
Experiment [17] is described as follows: qHTS RealTime-Glo MT Cell Viability Assay in HEK293 cells - 24 hour (AID 1224886). Further: nearly all actives have a fitted effect of over 50% in size. Further: potency means the concentration at half of the fitted maximal effect. Summed up:
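Nonlytic real-time viability readout: viable cells convert prosubstrate to NanoLuc substrate, giving luminescence proportional to live cell number. HEK293, 600 cells/well, compound added after 5 h, continuous culture at 37 C.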

Experiment [18] is described as follows: qHTS RealTime-Glo MT Cell Viability Assay in HEK293 cells - 8 hour (AID 1224887). Further: nearly all actives have a fitted effect of over 50% in size. Further: potency means the concentration at half of the fitted maximal effect. Summed up:
as §1

Experiment [19] addresses Estrogen receptor (Homo sapiens) (UniProt P03372). The experiment in a line: qHTS assay to identify small molecule antagonists of the estrogen receptor alpha (ER-alpha) signaling pathway using the BG1 cell line in the presence of 0.1 nM 17-beta-estradiol (AID 1259244). Further: nearly all actives have a fitted effect of over 50% in size. An outline of the steps:
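Quantitative high-throughput screen in VM7Luc4E2 cells: compound plus 0.1 nM E2 (final), 22 h, 37C, 5% CO2; ONE-Glo added, 30 min room temperature, luminescence measured.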

Experiment [20] concerns the target Androgen receptor (Homo sapiens) (UniProt P10275). Description: qHTS assay to identify small molecule antagonists of the androgen receptor (AR) signaling pathway using the MDA cell line in the presence of 0.5 nM R1881 (AID 1259243). Further: nearly all actives have a fitted effect of over 50% in size. An outline of the steps: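 Inhibition of R1881 (0.5 nM final) induced reporter signal was measured in human MDA-kb2 cells; note the MMTV promoter also responds to GR. Exposure lasted 16 hr at 37C.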

Values without a mark were called inactive. Records with an inconclusive call do not appear. Activity calls are given as the source filed them. Unless noted, the call rests on the fitted dose curve; in most records, active means well fitted curve in the direction sought with a large enough effect in the repeat runs; inconclusive means weak or mixed curves; inactive means no such curve, though single readings can be large; an effect the other way counts as inactive or inconclusive.

Chain of Estrogen receptor (Homo sapiens) (P03372 whole entry, looked up): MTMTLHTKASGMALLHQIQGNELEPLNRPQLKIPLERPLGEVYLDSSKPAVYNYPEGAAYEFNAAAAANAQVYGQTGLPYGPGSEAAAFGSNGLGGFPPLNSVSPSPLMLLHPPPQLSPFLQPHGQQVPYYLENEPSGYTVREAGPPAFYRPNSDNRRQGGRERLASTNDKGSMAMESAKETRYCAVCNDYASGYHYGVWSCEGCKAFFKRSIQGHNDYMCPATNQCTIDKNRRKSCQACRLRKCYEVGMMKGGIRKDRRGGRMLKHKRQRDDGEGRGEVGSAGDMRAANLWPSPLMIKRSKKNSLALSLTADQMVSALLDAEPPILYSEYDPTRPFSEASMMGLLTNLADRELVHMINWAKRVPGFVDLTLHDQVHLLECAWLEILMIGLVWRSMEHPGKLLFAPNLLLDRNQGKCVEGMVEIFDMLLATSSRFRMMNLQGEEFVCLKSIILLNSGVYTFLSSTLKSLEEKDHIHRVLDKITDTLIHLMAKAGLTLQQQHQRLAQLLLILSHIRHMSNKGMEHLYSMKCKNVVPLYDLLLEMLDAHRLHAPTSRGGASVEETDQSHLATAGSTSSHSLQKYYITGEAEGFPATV
Chain of Androgen receptor (Homo sapiens) (P10275 whole entry, looked up): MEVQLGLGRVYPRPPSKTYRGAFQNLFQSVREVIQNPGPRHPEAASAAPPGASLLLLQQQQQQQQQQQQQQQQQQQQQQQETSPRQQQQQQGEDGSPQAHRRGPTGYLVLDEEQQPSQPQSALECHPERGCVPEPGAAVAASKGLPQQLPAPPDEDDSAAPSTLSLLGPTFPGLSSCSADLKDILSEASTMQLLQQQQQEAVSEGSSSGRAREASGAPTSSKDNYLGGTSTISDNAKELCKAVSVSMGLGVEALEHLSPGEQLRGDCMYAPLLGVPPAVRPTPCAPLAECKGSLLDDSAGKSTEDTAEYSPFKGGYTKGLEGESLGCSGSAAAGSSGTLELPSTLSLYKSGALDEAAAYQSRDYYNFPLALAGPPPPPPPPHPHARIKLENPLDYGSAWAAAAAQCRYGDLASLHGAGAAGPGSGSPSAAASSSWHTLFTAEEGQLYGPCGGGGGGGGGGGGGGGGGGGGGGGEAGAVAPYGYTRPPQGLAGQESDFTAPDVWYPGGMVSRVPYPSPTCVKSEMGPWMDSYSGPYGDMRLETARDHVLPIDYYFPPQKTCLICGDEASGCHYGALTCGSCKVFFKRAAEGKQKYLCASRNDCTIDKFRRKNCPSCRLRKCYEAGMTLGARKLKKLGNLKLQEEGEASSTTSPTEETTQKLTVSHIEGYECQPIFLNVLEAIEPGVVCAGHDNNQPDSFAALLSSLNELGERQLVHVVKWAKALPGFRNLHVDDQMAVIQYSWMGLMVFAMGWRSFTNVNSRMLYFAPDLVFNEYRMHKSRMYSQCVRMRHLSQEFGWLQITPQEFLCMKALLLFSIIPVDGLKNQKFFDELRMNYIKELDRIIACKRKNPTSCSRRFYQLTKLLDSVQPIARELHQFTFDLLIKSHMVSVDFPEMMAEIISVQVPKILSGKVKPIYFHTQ

As to `C[C@H](CN1CCCC1)C(=O)c1ccc(C(F)(F)F)cc1`, the Potency result in experiment [1], in experiment [2], in experiment [4], in experiment [5], in experiment [6] and in [7] was “inactive” in each case. In addition, the Potency entry in [8], in [9], in [10], in experiment [11], in experiment [13] and in [14] was “inactive” throughout. The Potency in experiment [3] was 21.3 µM (active). Also, the call in experiment [12] was inactive.
For `C=C[Si]1(C)O[Si](C)(C=C)O[Si](C)(C=C)O[Si](C)(C=C)O1` (stereo not given), the Potency result in experiment [1], in experiment [15], in [2], in [4], in [17] and in experiment [18] was “inactive” throughout. The Potency result in experiment [5], in experiment [6], in experiment [7], in [8], in experiment [9] and in experiment [11] was “inactive” each time. In experiment [13], the Potency entry is “inactive”. Further, the compound was called inactive in experiment [16] and in [12].
As to `Oc1ccc(Oc2ccccc2)cc1`, the Potency entry in experiment [1], in experiment [2], in experiment [6], in [8], in [9] and in experiment [11] was “inactive” in each case. The Potency entry in experiment [13] and in experiment [14] was “inactive” in each case. Besides, the Potency in experiment [3] is 36.9 µM (active); in experiment [17], 16.5 µM (active); in experiment [18], 16.5 µM (active). Further, the outcome in [16] and in experiment [12] was inactive.
On to `CC(C)(C)NCC(O)COc1ccc(NC(=O)NC2CCCCC2)cc1` (stereo not given), for which the Potency result in experiment [15], in experiment [2], in experiment [3], in experiment [4], in [7] and in experiment [8] was “inactive” each time. The Potency result in experiment [9], in experiment [19], in [10], in [11], in [13] and in experiment [14] was “inactive” throughout. Moreover, in experiment [12], the call was inactive.
Regarding `O=Cc1ccc(Cl)c([N+](=O)[O-])c1`, the Potency result in [1], in [15], in [2], in experiment [4], in experiment [18] and in [5] was “inactive” each time. The Potency result in experiment [6], in experiment [7], in [8], in experiment [9], in experiment [19] and in experiment [11] was “inactive” in each case. Besides, in experiment [14], the Potency entry is “inactive”. Further, the compound was classed as inactive in experiment [16] and in experiment [12]. The Potency in experiment [13] was 27.3 µM (active).
Regarding `c1ccc(CCNc2nc(-c3ccccc3)cs2)cc1`, the Potency entry in experiment [1], in [4], in experiment [17], in experiment [6], in experiment [8] and in experiment [9] was “inactive” throughout. Further, the Potency entry in experiment [19], in experiment [10], in experiment [13] and in experiment [14] was “inactive” throughout. Besides, the outcome in experiment [16] was inactive. Also, the Potency in experiment [11] is 2.98 µM (active).
For the compound `O=C(OCCOCCOCCOC(=O)c1ccccc1)c1ccccc1`, the Potency entry in [1], in [15], in experiment [2], in [4], in [17] and in experiment [5] was “inactive” throughout. In addition, the Potency result in experiment [6], in [7], in [8], in experiment [9], in experiment [11] and in [13] was “inactive” throughout. Also, the Potency entry in experiment [14] was “inactive”. In addition, the result in experiment [16] and in experiment [12] was inactive.
In the case of `CC1(COc2ccc(CC3SC(=O)NC3=O)cc2)CCCCC1` (stereo not given), the Potency result in [1], in [2], in experiment [3], in experiment [4], in [17] and in experiment [18] was “inactive” throughout. For the same compound, the Potency entry in experiment [5], in experiment [6], in [7], in experiment [8], in experiment [9] and in experiment [19] was “inactive” each time. Moreover, the Potency result in experiment [10], in [11] and in [13] was “inactive” each time. Besides, the outcome in experiment [16] and in experiment [12] was inactive.
As for `Cc1ccc(NC(=O)c2ccc(CN3CCN(C)CC3)cc2)cc1Nc1nccc(-c2cccnc2)n1`, the Potency entry in experiment [1], in experiment [15], in experiment [2], in experiment [4], in experiment [6] and in [7] was “inactive” each time. In addition, the Potency entry in [9] and in experiment [11] was “inactive” each time. Further, the outcome in experiment [16] and in experiment [12] was inactive. In addition, in experiment [17], the Potency is 21.3 µM (active).
Regarding `CC(=O)c1ccc(Cl)c(Cl)c1Cl`, the Potency result in experiment [1], in experiment [2], in experiment [3], in [17], in [18] and in experiment [5] was “inactive” in each case. Moreover, the Potency result in [6], in experiment [7], in experiment [8], in experiment [9], in [13] and in [14] was “inactive” each time. Further, the compound was called inactive in experiment [16] and in experiment [12].
Regarding `NC(=O)c1ccccc1C(N)=O`, the Potency entry in [1], in [6], in experiment [9], in [20], in experiment [19] and in experiment [11] was “inactive” in each case. Moreover, the Potency entry in experiment [13] and in experiment [14] was “inactive” throughout. Besides, the Potency in [15] is 49.2 µM (active); in experiment [2], 49.2 µM (active); in experiment [3], 55.2 µM (active); in [17], 34.8 µM (active); in experiment [5] it was 49.2 µM (active); in experiment [7], 49.2 µM (active). For the same compound, the compound was called inactive in experiment [12].

These data come from PubChem BioAssay (Tox21).
